Here are results for 101 compounds from ChEMBL document CHEMBL1201862, “PubChem BioAssay data set” (2004).

Where “and” joins values, the source holds several entries; their conditions need not be identical. Identical values can stand only once. Among all 400,000 compounds or so, about 2,100 (0.53%) were called active. About 14% were inconclusive and are not listed. How the calls were made is not given here. Only a selection was taken, and actives are over-represented in it overall.

Chain of Ataxin-2 (Homo sapiens) (Q99700 whole entry): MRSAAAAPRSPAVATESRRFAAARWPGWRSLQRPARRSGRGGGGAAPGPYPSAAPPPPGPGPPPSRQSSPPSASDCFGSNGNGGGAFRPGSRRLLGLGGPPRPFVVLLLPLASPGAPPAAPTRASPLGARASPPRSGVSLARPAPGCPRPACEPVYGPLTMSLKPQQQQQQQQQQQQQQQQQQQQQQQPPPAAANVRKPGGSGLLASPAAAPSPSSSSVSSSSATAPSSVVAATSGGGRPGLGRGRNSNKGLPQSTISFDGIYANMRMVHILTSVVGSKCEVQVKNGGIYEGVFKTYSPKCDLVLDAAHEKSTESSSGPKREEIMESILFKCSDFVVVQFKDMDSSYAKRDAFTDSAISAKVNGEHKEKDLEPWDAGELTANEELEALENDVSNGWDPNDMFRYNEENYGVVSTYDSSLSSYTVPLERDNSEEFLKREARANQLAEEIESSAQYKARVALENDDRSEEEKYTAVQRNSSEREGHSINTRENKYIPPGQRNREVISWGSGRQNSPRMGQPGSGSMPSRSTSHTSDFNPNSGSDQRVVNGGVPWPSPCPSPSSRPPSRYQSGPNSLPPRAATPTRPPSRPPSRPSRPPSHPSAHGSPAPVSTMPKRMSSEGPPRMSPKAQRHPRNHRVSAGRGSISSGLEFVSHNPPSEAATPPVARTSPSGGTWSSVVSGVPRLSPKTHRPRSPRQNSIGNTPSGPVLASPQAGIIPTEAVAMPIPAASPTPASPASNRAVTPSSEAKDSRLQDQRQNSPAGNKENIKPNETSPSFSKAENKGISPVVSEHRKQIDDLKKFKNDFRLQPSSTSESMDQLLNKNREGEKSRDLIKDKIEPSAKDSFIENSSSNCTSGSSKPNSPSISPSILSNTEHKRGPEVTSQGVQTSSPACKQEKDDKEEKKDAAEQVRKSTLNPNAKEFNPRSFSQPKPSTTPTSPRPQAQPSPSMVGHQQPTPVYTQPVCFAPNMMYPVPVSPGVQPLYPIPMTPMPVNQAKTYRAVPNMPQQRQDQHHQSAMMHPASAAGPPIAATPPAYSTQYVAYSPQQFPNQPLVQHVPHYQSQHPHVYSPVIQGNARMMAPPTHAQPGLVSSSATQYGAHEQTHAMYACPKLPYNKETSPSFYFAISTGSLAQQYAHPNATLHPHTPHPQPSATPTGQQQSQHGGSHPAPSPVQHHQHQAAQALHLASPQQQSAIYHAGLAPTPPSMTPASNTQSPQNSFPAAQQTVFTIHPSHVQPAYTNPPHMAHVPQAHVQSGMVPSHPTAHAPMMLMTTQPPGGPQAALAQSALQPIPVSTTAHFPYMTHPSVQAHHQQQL

This assay has as its target Ataxin-2 (Homo sapiens) (UniProt Q99700). Description: qHTS for Inhibitors of ATXN expression. The assay is classed as functional.
Consider `COc1ccc(C2CC(c3ccncc3)=NN2c2ccc(S(N)(=O)=O)cc2)cc1` (stereo unspecified), for which the Potency result was “inactive”.

`CCN1CCN(Cc2ccc(NC(=O)c3ccc(C)c(NC(=O)c4cccc5[nH]ccc45)c3)cc2C(F)(F)F)CC1`: the Potency is 35.5 µM (active).

`CCOC(=O)c1cc2c(=O)n3ccccc3nc2n(Cc2ccco2)/c1=N\C(=O)c1cccc(F)c1`: the Potency entry is “inactive”.

Turning to `O=[N+]([O-])c1ccc(S(=O)(=O)NCCc2cn3ccccc3n2)cc1`, the Potency entry is “inactive”.

`Cc1nn2c(-c3ccc(F)cc3)ccnc2c1Cl`: the Potency entry is “inactive”.

As for `CC1CC(C)CN(C(=O)CCc2ccccc2)C1` (stereo unspecified), the Potency entry is “inactive”.

In the case of `CCOC(=O)c1cc2c(=O)n3ccccc3nc2n(Cc2ccco2)/c1=N/C(=O)c1cccc(OC)c1`, the Potency result is “inactive”.

For the compound `O=C(N/N=C/c1c[nH]c2ccccc12)c1cc(-c2ccc(-c3ccccc3)cc2)[nH]n1`, the Potency was 39.8 µM (active).

In the case of `COC(=O)c1cc2c(ccn2C)n1C`, the Potency entry is “inactive”.

For the compound `Cc1cc(-c2nc3cccnc3s2)ccc1NS(=O)(=O)c1cccs1`, the Potency entry was “inactive”.

In the case of `COC(=O)C1=C(C)N(Cc2ccccc2)C(NCc2cccc(C(F)(F)F)c2)=N[C@H]1c1cccc(F)c1`, the Potency is 17.8 µM (active).

Consider `Cc1cc(NC(=O)CSc2nc3c(cc2C#N)CCCC3)no1`, for which the Potency result is “inactive”.

Regarding `CCCCc1ccc(Nc2nc(O)cc(CCC)n2)cc1`, the Potency was 39.8 µM (active).

As for `COc1cccc(-c2nnc(NC(=O)c3ccc(Cl)s3)o2)c1`, the Potency was 25.1 µM (active).

For `Cc1ccc(Nc2nc(-c3ccc(O)cc3O)cs2)nc1`, the Potency is 44.7 µM (active).

For the compound `C1=C(c2ccccc2)Nc2ncnn2C1c1ccccc1` (stereo unspecified), the Potency result is “inactive”.

Consider `OCCN(Cc1ccccc1)C(S)=Nc1ccc(F)cc1`, for which the Potency entry is “inactive”.

On to `CC(=O)c1cc2c(cc1NC(=O)CSc1nc3cc(C)ccc3[nH]1)OCO2`, for which the Potency entry is “inactive”.

`COCc1ccc(C(=O)Nc2ccccc2C(=O)NCc2cccnc2)cc1`: the Potency entry is “inactive”.

With `O=C(C[n+]1ccc2c(c1)nnn2-c1ccccc1)c1ccc(Cl)cc1`, the Potency entry was “inactive”.

As to `C=C1CC(COc2cc(=O)oc3ccccc23)(c2ccccc2)OC1=O` (stereo unspecified), the Potency was 39.8 µM (active).

As for `CN(C)C(=O)c1cccc(-c2cccc(-c3nc(C(=O)NCc4ccccc4)cc4c3[C@@H](CCO)N([S+]([O-])C(C)(C)C)C4)c2)c1` (stereo partly specified), the Potency is 25.1 µM (active).

Turning to `CCOc1cc(/C=N/Nc2nc(-c3cccc(S(=O)(=O)N4CCCC4)c3)cs2)ccc1O`, the Potency was 25.1 µM (active).

As to `CC(C)(C)c1ccc(OCC(=O)Nc2ccc3c4c(cccc24)C(=O)NC3=O)cc1`, the Potency result was “inactive”.

Turning to `CCOC(=O)C1CCCN(CCC(=O)Nc2cc(C)ccc2C)C1` (stereo unspecified), the Potency result is “inactive”.

For the compound `CN1CCN(Cc2nc3ccccc3c(=O)n2Cc2nc(-c3ccc4ccccc4c3)cs2)CC1`, the Potency is 39.8 µM (active) and 25.1 µM (active).

Take `CCO/C(O)=C(\C#N)c1cc(C)c2ccccc2n1`: the Potency result is “inactive”.

Take `CC1=CC(=C(C#N)c2nc3ccccc3s2)C=C(C)N1CC1CCCO1` (stereo unspecified): the Potency result is “inactive”.

In the case of `Cc1ccccc1-n1nnnc1SCc1cc(=O)n2ccsc2n1`, the Potency entry was “inactive”.

`Sc1nnc(-c2ccccc2)n1/N=C/c1cccc(Cl)c1`: the Potency result was “inactive”.

For the compound `COCc1nnc(NS(=O)(=O)c2ccc(OC)cc2)s1`, the Potency entry is “inactive”.

Turning to `CN(C)c1ccc(/C=C/c2nc3ccccc3c(=O)n2CCO)cc1`, the Potency entry is “inactive”.

As to `CCN(C(=O)c1cc2c(=O)n3ccccc3nc2n1C)C1CCCCC1`, the Potency entry is “inactive”.

Consider `CN(Cc1nc(-c2cnccn2)no1)C1CC(C)(C)NC(C)(C)C1`, for which the Potency result is “inactive”.

Consider `O=c1c2ccccc2[nH]c2ccc(O)cc12`, for which the Potency result is “inactive”.

As to `O=C(CCCN1C(=O)/C(=C/c2ccccc2OC(F)F)SC1=S)Nc1cccnc1`, the Potency was 20 µM (active).

For the compound `Cc1nn(Cc2ccccc2)c(C)c1/C=N/NC(=O)CNc1cccc(C(F)(F)F)c1`, the Potency result was “inactive”.

For the compound `Oc1ccc(N=Nc2ccc3c(c2)OCCO3)c2ncccc12`, the Potency was 15.8 µM (active).

As for `O=C(c1ccccc1)c1cccc(C(=O)c2ccccc2)c1`, the Potency result is “inactive”.

`Cc1cccc(-n2nc(C)c3c2N=C2CCCC(O)=C2C3c2ccccn2)c1` (stereo unspecified): the Potency result was “inactive”.

As to `CC(C)Cn1nc(NC(=O)c2cccs2)c2cc3ccccc3nc21`, the Potency result is “inactive”.

For the compound `Cc1ccc([N+](=O)[O-])cc1N/C=C1\CCCCC1=O`, the Potency entry is “inactive”.

As for `Cn1c(N)c(C(=O)COC(=O)CC(NC(=O)c2ccccc2Cl)c2ccccc2)c(=O)n(C)c1=O` (stereo unspecified), the Potency entry was “inactive”.

Turning to `Cn1c(Cl)c(/C=N/OC(=O)C2CC2)c2ccccc21`, the Potency entry is “inactive”.

Consider `O=C(Nc1ccc(N2CCOCC2)c(S(=O)(=O)Nc2cc(Cl)ccc2Cl)c1)c1cccnc1`, for which the Potency entry is “inactive”.

With `NC(=O)c1cc(N2C(=O)C=CC2=O)ccc1Cl`, the Potency was 35.5 µM (active).

Regarding `Cc1nnc(Sc2cc(NCCO)c([N+](=O)[O-])c3nonc23)s1`, the Potency is 28.2 µM (active).

With `Cc1cc(C)cc(N2C(=O)C=CC2=O)c1`, the Potency is 28.2 µM (active).

With `CS(=O)(=O)c1ncc(Cl)c(C(=O)N(Cc2ccc(Cl)cc2)Cc2ccco2)n1`, the Potency was 6.31 µM (active).

For `O=S(=O)(NCC(Nc1ccc(Cl)cc1)c1ccccc1)c1ccccc1` (stereo unspecified), the Potency was 22.4 µM (active).

For `CCN(CC)S(=O)(=O)c1ccc(C(=O)N(c2ccc(C)cc2)C2C=CS(=O)(=O)C2)cc1` (stereo unspecified), the Potency entry is “inactive”.

Turning to `O=C(C1=C[C@@H](C2CCCCC2)C[C@@H](OCc2ccc(CO)cc2)O1)N1CCN(Cc2ccccc2)CC1`, the Potency was 39.8 µM (active).

Take `Cc1ccccc1CS(=O)(=O)c1ncc(Cl)c(C(=O)Nc2ccc(F)cc2)n1`: the Potency was 10 µM (active).

Take `CC1CCc2c(sc3ncn(CC(=O)N4CCCCC4)c(=O)c23)C1` (stereo unspecified): the Potency result is “inactive”.

As for `COc1ccc(CN2COc3ccc4c(-c5ccccc5)cc(=O)oc4c3C2)cc1OC`, the Potency result was “inactive”.

For the compound `Cn1c(C(=O)NCCN2CCOCC2)cc2c(=O)n3ccccc3nc21`, the Potency result was “inactive”.

For `CC(C(=O)NCC1CCCCC1)N(C)CC(=O)Nc1ccc(N2CCOCC2)cc1` (stereo unspecified), the Potency entry was “inactive”.

As for `CCC(CO)Oc1cc(NCc2ccccc2C(F)(F)F)c2ncn(C(C)C)c2c1` (stereo unspecified), the Potency was 25.1 µM (active).

In the case of `Cc1ccc(OC(=O)c2ccncc2)c(C)c1`, the Potency result was “inactive”.

Consider `CC1CCN(c2nnc(-c3ccccc3)c3ccccc23)CC1`, for which the Potency result is “inactive”.

Consider `Cc1cc(NCCCN(C)C)n2c(nc3ccccc32)c1C#N`, for which the Potency result was “inactive”.

Consider `CCN1CCN(c2cc(-c3ccccc3)nc3cc(-c4cccc(F)c4)nn23)CC1`, for which the Potency is 17.8 µM (active).

For `COc1ccc(-c2nc3ccc(Cl)cn3c2Cc2cccc(F)c2)cc1OC`, the Potency is 39.8 µM (active).

For `CN(C)c1ccc(-c2cc3ccccc3c(=O)o2)cc1`, the Potency entry is “inactive”.

In the case of `Cc1c(OC(C)C(=O)NCCN2CCOCC2)ccc2c3c(c(=O)oc12)CCC3` (stereo unspecified), the Potency entry is “inactive”.

Consider `O=C(OCc1nc2ccccc2s1)c1ccccc1O`, for which the Potency result is “inactive”.

As for `O=C(NCc1ccccn1)c1cc2ccccn2n1`, the Potency entry is “inactive”.

For the compound `Cc1nc2nc(SCc3ccccc3)nn2c(O)c1CCC(C)C`, the Potency result was “inactive”.

For the compound `O=C(C1CCCO1)N1CCN(C(=O)C23CC4CC(CC(C4)C2)C3)CC1` (stereo unspecified), the Potency result is “inactive”.

For `Cc1cc(/C=N/NC(=O)Cn2c3ccccc3c(=O)c3ccccc32)c(C)n1-c1ccccc1`, the Potency entry is “inactive”.

Take `CN(C)c1ccc(/C=N/NC(=O)c2ccc(Cn3cc(Br)cn3)o2)cc1`: the Potency entry was “inactive”.

Take `CCN(CC)CCCNc1cc(C(F)(F)F)c(C#N)c2nc3ccccc3n12`: the Potency result was “inactive”.

Regarding `O/N=C/c1cc2ccccc2n1Cc1ccccc1F`, the Potency entry is “inactive”.

Take `COc1ccc(Cn2c(C)nc3ccc([N+](=O)[O-])cc3c2=O)cc1`: the Potency result was “inactive”.

As for `CC(=O)OCCCNc1cc(Sc2nc3ccccc3s2)c2nonc2c1[N+](=O)[O-]`, the Potency is 12.6 µM (active).

Take `N#Cc1cc2c(=O)n3ccccc3nc2n(-c2ccccc2Cl)c1=O`: the Potency entry was “inactive”.

Take `COc1ccc2c(Sc3ccccc3)c(C(=O)N3CCC(C)CC3)[nH]c2c1`: the Potency is 39.8 µM (active).

With `Cc1nnsc1C(=O)NNc1ccc(Cl)cc1`, the Potency result was “inactive”.

Turning to `COc1cccc(C2C3=C(O)CC(C)(C)CC3=Nc3cc(OC)c(OC)cc32)c1` (stereo unspecified), the Potency entry was “inactive”.

As for `CN1CCN(c2ccc(-c3ccc4ccccc4n3)cc2)CC1`, the Potency entry was “inactive”.

Take `CCOCCCn1c(=N)c(C(=O)NC2CCCC2)cc2c(=O)n3cccc(C)c3nc21`: the Potency result is “inactive”.

For the compound `OC1(c2ccc(F)cc2)CCN(Cc2cccnc2)CC1`, the Potency result is “inactive”.

Consider `COc1ccc2c3c(cccc13)C(=O)CC2`, for which the Potency result is “inactive”.

`CCOc1ccc(/C=C/C2=Cc3c(sc(NC(=O)CSc4n[nH]c(N)n4)c3C#N)C(C)(C)C2)cc1`: the Potency is 39.8 µM (active).

For the compound `CC(NC(=O)CNC(=O)C(Cc1ccccc1)NC(=O)OCc1ccccc1)C(N)=O` (stereo unspecified), the Potency entry is “inactive”.

Turning to `CN(C)C(=S)N=Nc1[nH]c2ccccc2c1O`, the Potency was 1.12 µM (active).

Take `O=C1/C(=C/c2ccco2)SC(=S)N1CCC(=O)N1CCCCC1CCO` (stereo unspecified): the Potency is 17.8 µM (active).

For the compound `Cc1ccc(C2=CC(c3ccc(Cl)cc3)n3nc(-c4ccc(C)cc4)nc3N2)cc1` (stereo unspecified), the Potency result is “inactive”.

As for `O=C(NCc1ccccc1Cl)c1ccc2c(=O)n(CC3CCCO3)c(=S)[nH]c2c1` (stereo unspecified), the Potency result was “inactive”.

In the case of `Cc1ccc(C(=O)O)cc1-c1ccc(/C=C2\SC(=O)N(CC(=O)Nc3ccccc3)C2=O)o1`, the Potency entry was “inactive”.

With `CCN(CC)c1ccc2cc(C(=O)c3cccs3)c(=O)oc2c1`, the Potency result is “inactive”.

On to `Cc1ccc(-c2ccc(S(=O)(=O)N3CC(C)OC(C)C3)cc2)cc1` (stereo unspecified), for which the Potency entry is “inactive”.

Take `Cc1cc(-c2nc3cccnc3s2)ccc1NS(=O)(=O)c1ccc2c(c1)OCCO2`: the Potency entry is “inactive”.

Consider `COc1ccc(CCn2c(=S)[nH]c3cc(C(=O)N4CCOCC4)ccc3c2=O)cc1OC`, for which the Potency result is “inactive”.

With `C[n+]1c(/C=C/c2ccc(O)cc2)ccc2ccccc21`, the Potency was 26.7 µM (active).

With `COc1ccc(-c2cc(C(F)(F)F)n3nc(C(=O)NCCCN4CCOCC4)cc3n2)cc1`, the Potency entry was “inactive”.

On to `CCOC(=O)c1cc2c(=O)n3ccccc3nc2n(Cc2ccco2)/c1=N/C(=O)c1ccc(OC)cc1`, for which the Potency result is “inactive”.

Turning to `O=[N+]([O-])c1ccc(Sc2ccncn2)c([N+](=O)[O-])c1`, the Potency was 8.91 µM (active).

As to `COc1cccc2c1C(=O)c1c(O)c3c(c(O)c1C2=O)CC(O)(C(C)=NNC(=O)c1ccc(Cl)c(Cl)c1)CC3OC1CC(N)C(O)C(C)O1` (stereo unspecified), the Potency is 2.67 µM (active).

As for `Cc1ccsc1CN(C)CC(=O)NCC(=O)Nc1ccc(F)cc1`, the Potency entry was “inactive”.

For `CN(C)Cc1ccccc1CNC(=O)c1cccc(S(=O)(=O)Nc2ccc3c(c2)OCO3)c1`, the Potency entry was “inactive”.
